{"source": "the supplement of paper PMC3334620", "note": "In all, about 33,000 sequences were measured (“E-score (-0.5 to 0.5)”: median about -0.021, highest 2% from about 0.32 on). Many of the other results were omitted from the sample, so the highest values are more common in it than they were."}
{"biological_target": "T1, Zap1 (UniProt P47043)", "T1 sequence": "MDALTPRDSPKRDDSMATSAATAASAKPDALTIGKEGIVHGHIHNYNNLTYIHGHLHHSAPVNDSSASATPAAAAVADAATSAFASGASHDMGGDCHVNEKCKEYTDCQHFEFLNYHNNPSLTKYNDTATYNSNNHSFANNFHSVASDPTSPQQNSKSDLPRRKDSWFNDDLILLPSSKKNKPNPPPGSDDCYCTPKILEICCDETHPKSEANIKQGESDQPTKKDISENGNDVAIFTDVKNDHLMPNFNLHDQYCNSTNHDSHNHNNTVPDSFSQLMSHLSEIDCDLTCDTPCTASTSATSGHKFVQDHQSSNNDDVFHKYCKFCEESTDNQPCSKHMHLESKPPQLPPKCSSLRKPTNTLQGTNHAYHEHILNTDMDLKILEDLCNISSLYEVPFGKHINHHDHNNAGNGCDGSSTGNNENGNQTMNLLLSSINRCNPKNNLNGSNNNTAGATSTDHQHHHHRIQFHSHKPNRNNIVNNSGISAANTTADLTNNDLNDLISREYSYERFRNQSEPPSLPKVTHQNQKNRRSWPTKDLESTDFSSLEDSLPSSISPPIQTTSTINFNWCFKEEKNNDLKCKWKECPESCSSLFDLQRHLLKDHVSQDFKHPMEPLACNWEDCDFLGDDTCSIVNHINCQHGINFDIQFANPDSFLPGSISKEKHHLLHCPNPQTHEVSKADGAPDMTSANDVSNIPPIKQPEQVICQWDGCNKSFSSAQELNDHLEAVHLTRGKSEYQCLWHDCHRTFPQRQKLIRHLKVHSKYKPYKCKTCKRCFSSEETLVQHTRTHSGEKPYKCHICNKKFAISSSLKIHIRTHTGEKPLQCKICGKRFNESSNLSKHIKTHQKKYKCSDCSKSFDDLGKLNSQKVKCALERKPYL", "experiment": "PBM E-score (8-mer binding enrichment) (E-score (-0.5 to 0.5)); higher = stronger / more preferred TF binding", "conditions": "protein concentration: 200 nM; construct: GST-full length", "outline": "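Universal all-10-mer Agilent arrays, double-stranded by primer extension on fresh or once-stripped slides, were probed with about 100-200 nM GST-tagged yeast transcription factors made by PURExpress. Fluorescent anti-GST detected bound protein, and masliner normalised the scans. E-scores from the Universal PBM Analysis Suite were given to each ungapped eight-base word pooled with its reverse complement.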"}
{"sequence": "ACTGAATA", "PBM E-score": -0.0283}
{"sequence": "CAGGTTAG", "PBM E-score": 0.212}
{"sequence": "ATAACCTG", "PBM E-score": 0.412}
{"sequence": "AAATGAAA", "PBM E-score": 0.23}
{"sequence": "ATGAGCAT", "PBM E-score": 0.049}
{"sequence": "CAAGGACA", "PBM E-score": -0.0888}
{"sequence": "AGGTCTCC", "PBM E-score": 0.00142}
{"sequence": "AAAGGTAG", "PBM E-score": 0.247}
{"sequence": "AGGCCACT", "PBM E-score": -0.13}
{"sequence": "ACTAACCG", "PBM E-score": 0.144}
{"sequence": "AGCCTAAG", "PBM E-score": -0.216}
{"sequence": "ATGGTTGC", "PBM E-score": 0.0738}
{"sequence": "TCCGCGAA", "PBM E-score": 0.05}
{"sequence": "ACCCTTCC", "PBM E-score": 0.281}
{"sequence": "ACACTCAA", "PBM E-score": 0.139}
{"sequence": "CCCTAAGA", "PBM E-score": 0.263}
{"sequence": "ACAAAAAA", "PBM E-score": 0.317}
{"sequence": "GCCCAAAA", "PBM E-score": 0.179}
{"sequence": "AAACCGGA", "PBM E-score": 0.00487}
{"sequence": "CCGCGCGG", "PBM E-score": 0.332}
{"sequence": "CCTAGGCC", "PBM E-score": -0.0276}
{"sequence": "ACCCTCAG", "PBM E-score": 0.325}
{"sequence": "ACCTAGGT", "PBM E-score": 0.26}
{"sequence": "TGCTCGAA", "PBM E-score": -0.0246}
{"sequence": "AGTTGGTC", "PBM E-score": 0.0383}
{"sequence": "AGCTGAGC", "PBM E-score": -0.185}
{"sequence": "AAGAGCTA", "PBM E-score": -0.0268}
{"sequence": "CGTACGAC", "PBM E-score": -0.126}
{"sequence": "CCAGGGGA", "PBM E-score": -0.0512}
{"sequence": "GGTTAAAC", "PBM E-score": 0.356}
{"sequence": "ACCCCTCA", "PBM E-score": 0.267}
{"sequence": "GCACCCTA", "PBM E-score": 0.297}
{"sequence": "AACGTACT", "PBM E-score": 0.0257}
{"sequence": "CAATAACG", "PBM E-score": 0.138}
{"sequence": "AGAGATTA", "PBM E-score": -0.0587}
{"sequence": "TAGTTGCA", "PBM E-score": 0.116}
{"sequence": "ATGGCCAG", "PBM E-score": 0.268}
{"sequence": "CATAAACG", "PBM E-score": 0.0839}
{"sequence": "GGTGGTAA", "PBM E-score": 0.274}
{"sequence": "CCTTGGTC", "PBM E-score": 0.0233}
{"sequence": "AAACCCTA", "PBM E-score": 0.423}
{"sequence": "ACTAGATA", "PBM E-score": 0.115}
{"sequence": "GAAGCATC", "PBM E-score": -0.258}
{"sequence": "AAAGCAGG", "PBM E-score": -0.075}
{"sequence": "CCCCTTTA", "PBM E-score": -0.00689}
{"sequence": "GAGTAGGA", "PBM E-score": -0.289}
{"sequence": "AACCATAA", "PBM E-score": 0.41}
{"sequence": "AAACCCTT", "PBM E-score": 0.272}
{"sequence": "ACAAAGGC", "PBM E-score": 0.0392}
{"sequence": "AGCCTTAT", "PBM E-score": -0.0493}
{"sequence": "GACCCTAA", "PBM E-score": 0.433}
{"sequence": "CTAGCTCC", "PBM E-score": -0.246}
{"sequence": "AGCGATGG", "PBM E-score": -0.195}
{"sequence": "ACGAGTTA", "PBM E-score": 0.0684}
{"sequence": "ATAGGTTG", "PBM E-score": 0.16}
{"sequence": "AACCTTGA", "PBM E-score": 0.429}
{"sequence": "CACGATCC", "PBM E-score": 0.141}
{"sequence": "TAGGTTGA", "PBM E-score": 0.101}
{"sequence": "ACCGTAAG", "PBM E-score": 0.101}
{"sequence": "ATACCCGA", "PBM E-score": 0.224}
{"sequence": "CGGGTTAA", "PBM E-score": 0.356}
{"sequence": "CCGCAACC", "PBM E-score": 0.34}
{"sequence": "GCGGTTAC", "PBM E-score": 0.452}
{"sequence": "AAATACCA", "PBM E-score": 0.129}
{"sequence": "CCGTTATA", "PBM E-score": 0.103}
{"sequence": "AAGGGTCG", "PBM E-score": 0.36}
{"sequence": "ACCCTTCT", "PBM E-score": 0.272}
{"sequence": "AGAACCAT", "PBM E-score": 0.184}
{"sequence": "TGGTCACA", "PBM E-score": 0.231}
{"sequence": "GAAATAAC", "PBM E-score": 0.221}
{"sequence": "TAGATATA", "PBM E-score": 0.172}
{"sequence": "GGATACAA", "PBM E-score": 0.0969}
{"sequence": "TACCCAGA", "PBM E-score": 0.265}
{"sequence": "CGTAACCA", "PBM E-score": 0.441}
{"sequence": "GAAAGGTC", "PBM E-score": 0.294}
{"sequence": "CTTGGCGC", "PBM E-score": 0.0977}
{"sequence": "CGCCCAGC", "PBM E-score": -0.209}
{"sequence": "GGGAAAAC", "PBM E-score": -0.241}
{"sequence": "ATTATATA", "PBM E-score": 0.207}
{"sequence": "CGCAACCG", "PBM E-score": 0.281}
{"sequence": "ACCATAAT", "PBM E-score": 0.255}
{"sequence": "TAAGGTCA", "PBM E-score": 0.341}
{"sequence": "CACCTTAA", "PBM E-score": 0.207}
{"sequence": "AAGACCCA", "PBM E-score": 0.142}
{"sequence": "CGCTCTCC", "PBM E-score": -0.119}
{"sequence": "AAAACCAA", "PBM E-score": 0.209}
{"sequence": "CCACAACA", "PBM E-score": 0.109}
{"sequence": "CGAAGTCG", "PBM E-score": 0.0486}
{"sequence": "AAACGCCG", "PBM E-score": -0.159}
{"sequence": "ATAACCAT", "PBM E-score": 0.457}
{"sequence": "AAATAGCA", "PBM E-score": -0.171}
{"sequence": "ACCCTCCG", "PBM E-score": 0.228}
{"sequence": "AGTAACTG", "PBM E-score": -0.154}
{"sequence": "GATAACCC", "PBM E-score": 0.47}
{"sequence": "ATACCCCC", "PBM E-score": 0.221}
{"sequence": "CTGTTACA", "PBM E-score": 0.0543}
{"sequence": "CGTAGACC", "PBM E-score": -0.109}
{"sequence": "AATAACCA", "PBM E-score": 0.445}
